# Assay results reported in PubChem BioAssay (Tox21).
# Active and inactive are the calls of the source. Calls follow the shape of the dose curve; as a rule, active = well fitted activation curve with a large enough effect in the repeat runs; inconclusive = weak or mixed curves; inactive = flat fitted curve, though single readings scatter.
# Experiment: Caspase-3/7 induction in CHO-K1 cells by small molecules, qHTS assay (AID 1346980); also: nearly all actives have a fitted effect of over 15% in size
# Conditions: CHO-K1 caspase-3/7 induction, Caspase-Glo luminescence, 17 h; series mostly up to 92.4 µM; caspase-3/7 activation: at the top concentration
# Excerpt: National Center for Advancing Translational Sciences [NCATS]
# NIH Chemical Genomics Center [NCGC]
# U.S. Environmental Protection Agency [EPA]
# National Institutes of Environmental Health Sciences [NIEHS]
# National Toxicology Program [NTP]
# Apoptosis is a process of programmed cell death and plays a central role in the development of multicellular organisms. It is a highly regulated process and induces cell death by activating caspases, which are the members of cysteine aspartic acid-specific protease (caspase) family. Caspases involved in apoptosis are classified by their mechanism of action as initiator caspases (caspase-2, -8, -9 and -10) and executioner caspases (caspase-3, -6, and -7). Inhibition of apoptosis results in number of cancers, autoimmune diseases, inflammatory diseases and viral infection. To identify small molecule compounds that induce apoptosis, a homogeneous, luminescent Caspase-Glo 3/7 assay was used. Wild type CHO-K1 cells were used to screen Tox21 libraries for identifying caspase-3/7 activity inducers.
# CHO-K1 cells were dispensed at 1,500 per well in 5uL of culture medium into white solid bottom 1536-well plates (Corning Life Sciences, Corning, NY) using a Multidrop Combi (Thermo Scientific, Waltham, MA) dispenser. The assay plates were incubated at 37 C and 5% CO2 for 5hr, and then 23nL of compounds dissolved in DMSO and positive control were transferred using a Pintool station (Wako, San Diego, CA). The assay plates were incubated at 37C and 5% CO2 for 17hr. For caspase-3/7 activity read, 4uL of Caspase-Glo 3/7 reagent (Promega Corporation, Madison, WI) was added to each well of the assay plates using Flying Reagent Dispenser (FRD, Aurora Discovery, San Diego, CA) and incubated the assay plates at room temperature for 30min. The luminescence signal was quantified using a ViewLux plate reader (Perkin Elmer, Shelton, CT).
# % is scaled to controls: 0 for no effect and ±100 for the full control effect; potency is read from the fitted curve at half-maximal effect.
SMILES,caspase-3/7 activation,Potency
COC(=O)CCS,0.925% (inactive),–
NNC(=O)CP(=O)(c1ccccc1)c1ccccc1,0.109% [at 42.5 µM] (inactive),–
CCN(CC)CCNC(=O)COc1ccc(OC)cc1,0.663% [at 42.5 µM] (inactive),–
Cc1ccc(Cl)c(Nc2ccccc2C(=O)O)c1Cl,0.121% [at 42.5 µM] (inactive),–
Cc1cscn1,1.29% (inactive),–
c1ccc2c(c1)CCc1ccccc1N2,–,inactive
CCC1NC(=O)c2cc(S(N)(=O)=O)c(Cl)cc2N1 (stereo not given),-1.01% [at 42.5 µM] (inactive),–
CC(=O)NC1(c2cccc(F)c2)CCN(CC[C@@]2(c3ccc(Cl)c(Cl)c3)CN(c3ccccc3)C(=O)CO2)CC1,–,48.7 µM (active)
CC1=Nc2ccc3ccccc3c2C1(C)C,0.143% (inactive),–
Cc1cc(O)c(C)c(C)c1O,-1.03% [at 42.5 µM] (inactive),–
CC1=C(CC=O)C(C)(C)CCC1,-1.22% (inactive),–
CCOc1ccccc1O[C@H](c1ccccc1)[C@H]1CNCCO1,0.555% [at 42.5 µM] (inactive),–
CC1(CN2CCC(n3c(=O)[nH]c4ccccc43)CC2)OCc2ccccc2-n2cccc21 (stereo not given),-1.77% [at 42.5 µM] (inactive),–
Cc1ccc2c(Br)cc(Br)c(O)c2n1,-0.47% [at 42.5 µM] (inactive),–
c1ccc2sc(SN(C3CCCCC3)C3CCCCC3)nc2c1,0.967% (inactive),–
C=COCC(C)C,0.804% (inactive),–
O=C1C(=O)c2ccccc2C(O)=C1C1CCC(c2ccc(Cl)cc2)CC1 (stereo not given),-2.79% [at 42.5 µM] (inactive),–
Nc1ncnc2c1ncn2[C@H]1CC[C@@H](CO)O1,1.88% (inactive),–
CCCCC(CC)CN (stereo not given),-0.524% (inactive),–
C/C=C/C=C/C=O,-0.567% (inactive),–

SMILES,caspase-3/7 activation,Potency
C=C(C)C(=O)OCCCCCCCCCCCCC,0.154% (inactive),–
CC(=O)OCC[N+](C)(C)C,0.74% [at 42.5 µM] (inactive),–
CCCCN1CCCC1C(=O)Nc1c(C)cc(C)cc1C (stereo not given),1.3% [at 42.5 µM] (inactive),–
CC(=O)Oc1ccc([N+](=O)[O-])cc1CCl,-1.88% (inactive),–
CCC(C)COC(=O)CC(C)C (stereo not given),0.0718% (inactive),–
CCOC(C)=O,0.0118% (inactive),–
O=C(O)c1ccc(OCCCOc2ccc(C(=O)O)cc2)cc1,0.116% [at 42.5 µM] (inactive),–
CCCCN(CCCC)C(C(N)=O)c1ccc(OC)cc1 (stereo not given),-0.0273% [at 42.5 µM] (inactive),–
CN1CCCN=C1COC(=O)C(O)(c1ccccc1)C1CCCCC1 (stereo not given),-1.14% [at 42.5 µM] (inactive),–
CC(CCC(=O)O)C(=O)O (stereo not given),0.336% (inactive),–
C[C@]1(Cn2ccnn2)[C@H](C(=O)O)N2C(=O)C[C@H]2S1(=O)=O,-0.126% [at 42.5 µM] (inactive),–
O=c1cc(-c2ccccc2)oc2cc(O)cc(O)c12,-4.96% (inactive),–
CCOC(=O)c1ccc(OCCN2C[C@H](O)[C@@H](O)[C@H](O)[C@H]2CO)cc1,-0.0445% [at 42.5 µM] (inactive),–
Nc1nnc(-c2ccc([N+](=O)[O-])o2)o1,-0.662% (inactive),–
Oc1c(I)cc(I)c2cccnc12,-0.823% [at 42.5 µM] (inactive),–
C=C(C)C(=O)OCCOCCOC(=O)C(=C)C,-0.314% (inactive),–
CCCC(C(=O)OCCN(CC)CC)(c1ccccc1)c1ccccc1,0.673% [at 42.5 µM] (inactive),–
O=C1c2ccccc2C(=O)c2c(O)c(O)cc(O)c21,-2.97% (inactive),–
CN1C(=O)OC(C)(C)C1=O,-0.149% (inactive),–
CCCCCCCCOc1ccc(C(=O)O)cc1,-3.87% (inactive),–
